Our source for the growth values is PubChem BioAssay (NCI).

Each structure is given as a SMILES string. The panel holds about 83,000 compounds, 20% with a hit somewhere; the sample as a whole holds those more often.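 Single-dose data. Exposure time 48 hours. Values below 10 considered active.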 Values without a mark were called inactive. Activity calls are given as the source filed them.

Holding throughout (test): NCI-60 one-dose screen, 48 h (100 = growth as untreated, 0 = no growth, -100 = all killed)
Conditions in all cases: 10 µM unless noted

The test system of experiment [1] is HCT-15 colon.
Experiment [2] concerns HT29 colon.
Experiment [3] has as its system SNB-75 CNS.
Experiment [4] has as its system SNB-19 CNS.
Experiment [5] has as its system U251 CNS.
The test system of experiment [6] is PC-3 prostate.
In experiment [7] the test system is SK-MEL-5 melanoma.
The subject of experiment [8] is UACC-62 melanoma.
For experiment [9], the system named is LOX IMVI melanoma.
The test system of experiment [10] is SK-MEL-28 melanoma.
Experiment [11] has as its system SK-MEL-2 melanoma.
Experiment [12] has as its system EKVX NSCLC.
The test system of experiment [13] is SN12C renal.
The subject of experiment [14] is UO-31 renal.
For experiment [15], the system named is TK-10 renal.
The test system of experiment [16] is ACHN renal.
Experiment [17] concerns CAKI-1 renal.
The test system of experiment [18] is A498 renal.
For experiment [19], the system named is CCRF-CEM leukemia.
Experiment [20] concerns MOLT-4 leukemia.

For the compound `O=C1NCCC12CCN(c1c(Cl)cncc1-c1ccc(O)cc1)CC2`, the growth in experiment [1] is 105%; in experiment [2], 94.2%; in [3], 112%; in experiment [4], 98.9%; in experiment [5] it was 94.9%; in experiment [6] it was 98.8%. In addition, the growth in experiment [7] was 94.4%; in experiment [8] it was 90.2%; in experiment [9], 87.7%; in experiment [10], 103%; in [11], 105%; in [12] it was 86.4%. Moreover, the growth in experiment [13] was 99.6%; in experiment [14], 77.8%; in experiment [15], 86.9%; in experiment [16] it was 70.2%; in experiment [17], 90.3%; in experiment [18], 85%. In addition, the growth in [19] is 98.9%; in experiment [20] it was 102%.
With `CCOC(=O)c1[nH]c(=O)c2c(C)nc(-c3ccccc3)cc2c1O`, the growth in experiment [1] is 100%; in experiment [2], 113%; in [3] it was 118%; in experiment [4], 104%; in experiment [5] it was 117%; in [6], 72.1%. Moreover, the growth in experiment [7] is 96.7%; in experiment [8], 109%; in experiment [9], 112%; in [10] it was 105%; in experiment [11] it was 84.8%; in [12] it was 98.8%. The growth was 88.8% in experiment [13]; 90% in [14]; 178% in [15]; 110% in experiment [16]; 109% in experiment [17]; 72.6% in experiment [18]. Moreover, the growth in [19] was 91.8%; in [20], 98.1%.
As for `O=C1c2c(c3c4ccc(Br)cc4oc3c3[nH]c4ccccc4c23)C(=O)N1O`, the growth in [1] is 19%; in experiment [2], 8.99% (active); in experiment [3], 4.21% (active); in experiment [4], 29.7%; in experiment [5], 22.8%; in [6] it was 40.9%. For the same compound, the growth in experiment [7] is -71.8% (active); in experiment [8] it was -2.55% (active); in experiment [9] it was 6.55% (active); in [10] it was -0.104% (active); in experiment [11] it was 20%; in [12], 66.6%. Moreover, the growth in experiment [13] was 14.5%; in experiment [14] it was 13.8%; in experiment [15] it was 121%; in experiment [16], 22.8%; in [17], 29%; in [18], 13.1%. For the same compound, the results for the growth in [19] and in experiment [20] were 11.4% and 11.2%, respectively.
`CN1CCN(Cc2ccc(NC(=O)c3cncc(C#Cc4cnc(N)c5ccccc45)c3)cc2C(F)(F)F)CC1`: the growth is -82.8% (active) in experiment [1]; -14.5% (active) in experiment [2]; -73% (active) in [3]; -78.5% (active) in experiment [4]; -98.5% (active) in [5]; -53.1% (active) in experiment [6]. In addition, the growth in experiment [7] was -98.1% (active); in experiment [8] it was -91.4% (active); in experiment [9], -92.1% (active); in experiment [10] it was -92.9% (active); in experiment [11], -81.6% (active); in experiment [12], -96.3% (active). Moreover, the growth was -90.7% (active) in [13]; -89.7% (active) in experiment [14]; -90% (active) in experiment [15]; -100% (active) in experiment [16]; -92.1% (active) in [17]; -87% (active) in [18]. Also, the figures for the growth in experiment [19] and in experiment [20] were -6.38% (active) and 2.94% (active), respectively.
Take `CN1CCN(C(=O)OCc2ccc3c(Cl)cc(Cl)c(O)c3n2)CC1`: the growth is 22.8% in experiment [1]; 103% in [2]; 70.7% in experiment [3]; 53.3% in experiment [4]; 36.6% in [5]; 44.1% in experiment [6]. For the same compound, the growth in [7] is 49.6%; in [8], 60%; in experiment [9], 49.3%; in experiment [10] it was 67.1%; in experiment [11], 76%; in [12], 79.7%. The growth is 56.9% in experiment [13]; 34% in [14]; 105% in [15]; 45% in experiment [16]; 55.1% in experiment [17]; 106% in experiment [18]. Also, the values for the growth in experiment [19] and in [20] were 40.5% and 8.31% (active), respectively.
For `CC1Cc2c(Cl)ncnc2N(C)c2ccc(F)cc21` (stereo not given), the growth in [1] is 106%; in experiment [2], 90.6%; in [3], 59.8%; in [4], 104%; in experiment [5], 89.7%; in experiment [6], 87.5%. Besides, the growth in [7] was 76.9%; in experiment [8] it was 99.6%; in experiment [9], 92.3%; in experiment [10], 86.5%; in experiment [11] it was 110%; in [12] it was 87.6%. The growth in experiment [13] is 106%; in experiment [14] it was 79.6%; in [15], 98.9%; in [16] it was 103%; in experiment [17], 91%; in experiment [18], 101%. In addition, the growth was 95.6% in [19] and 89.2% in experiment [20].
For `CC(=O)Nc1nc2ccc(NS(=O)(=O)c3cccc4c(N(C)C)cccc34)cc2[nH]1`, the growth was 72.9% in experiment [1]; 63% in experiment [2]; 31% in experiment [3]; 52.3% in [4]; 70.2% in experiment [5]; 60.2% in experiment [6]. Besides, the growth in experiment [7] is 21.5%; in experiment [8] it was 27.3%; in [9] it was 53.6%; in [10] it was 57.9%; in experiment [11], 80.8%; in experiment [12] it was 75.9%. The growth in experiment [13] was 69.8%; in [14], 68.4%; in experiment [15], 102%; in experiment [16], 75.7%; in experiment [17], 42.7%; in experiment [18] it was 2.64% (active). Moreover, the growth in experiment [19] is 47.9%; in experiment [20], 59.4%.
Consider `COc1ccc(/C=C2\C(=O)N=C3N2NC(c2cc(Br)ccc2O)C=C(C)N3c2ccccc2)cc1` (stereo not given), for which the growth in [1] is 103%; in [2], 106%; in experiment [3] it was 99%; in experiment [4] it was 93.8%; in experiment [5], 93.8%; in [6], 92.1%. Also, the growth in experiment [7] is 97%; in [8] it was 90.6%; in [9], 95%; in [10], 99.1%; in experiment [11] it was 104%; in experiment [12], 105%. In addition, the growth is 97.6% in [13]; 81.6% in experiment [14]; 118% in [15]; 99% in [16]; 96.5% in experiment [17]; 94.1% in experiment [18]. The growth in [19] is 99.8%; in [20], 97.4%.
